# Measurements from the supplement of paper PMC10849652.
# Of roughly 8,800 targets only a part is listed; those with a hit were picked by preference. About 0.5% of all pairs of compound and target were hits. Values without a mark were called inactive.
# Tests used:
# Assay in all cases: log2 fold change, soluble protein after heating vs DMSO (PISA); higher = thermal stabilisation; K562 lysate, 10 uM; active = over 0.2 and 3.5 SD of the protein, either way, in both replicates (recomputed)
# lapatinib = compound: CS(=O)(=O)CCNCc1ccc(-c2ccc3ncnc(Nc4ccc(OCc5cccc(F)c5)c(Cl)c4)c3c2)o1 [lapatinib]
# How it was run: (§1)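 K562 pellets were dounce-homogenised in PBS pH 7.4 containing 1 mM MgCl2, and the crude extract, at 1 mg/mL protein, was exposed to 10 μM compound for 30 min. Aliquots were heated for 3 min across 48°C-58°C, pooled, brought to 0.5% NP-40 at 4°C and spun at 21,000xg for 90 min, with the supernatant taken as soluble protein. TMTpro 16plex LC-MS/MS with equalised channel sums quantified that protein. Values are log-two fold changes in thermal stability relative to solvent controls, taken from duplicates.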
# pictilisib = compound: CS(=O)(=O)N1CCN(Cc2cc3nc(-c4cccc5[nH]ncc45)nc(N4CCOCC4)c3s2)CC1 [pictilisib]
# How it was run: as §1
# crizotinib = compound: C[C@@H](Oc1cc(-c2cnn(C3CCNCC3)c2)cnc1N)c1c(Cl)ccc(F)c1Cl [crizotinib]
# How it was run: as §1
# [1] = compound: C[C@H](C1=CC=C(C=C1)C(=O)NC2=C3C=CNC3=NC=C2)N
# How it was run: as §1
# duvelisib = compound: C[C@H](Nc1ncnc2nc[nH]c12)c1cc2cccc(Cl)c2c(=O)n1-c1ccccc1 [duvelisib]
# How it was run: as §1
# gandotinib = compound: Cc1cc(Nc2cc(CN3CCOCC3)c3nc(C)c(Cc4ccc(Cl)cc4F)n3n2)n[nH]1 [gandotinib]
# How it was run: as §1
# tozasertib = compound: Cc1cc(Nc2cc(N3CCN(C)CC3)nc(Sc3ccc(NC(=O)C4CC4)cc3)n2)n[nH]1 [tozasertib]
# How it was run: as §1
# doramapimod = compound: Cc1ccc(-n2nc(C(C)(C)C)cc2NC(=O)Nc2ccc(OCCN3CCOCC3)c3ccccc23)cc1 [doramapimod]
# How it was run: as §1
# bafetinib = compound: Cc1ccc(NC(=O)c2ccc(CN3CC[C@H](N(C)C)C3)c(C(F)(F)F)c2)cc1Nc1nccc(-c2cncnc2)n1 [bafetinib]
# How it was run: as §1
# [2] = compound: Cc1cccc(CC(=O)N2CCc3c2ccc(-c2cn(C)c4ncnc(N)c24)c3F)n1
# How it was run: as §1
# nilotinib = compound: Cc1cn(-c2cc(NC(=O)c3ccc(C)c(Nc4nccc(-c5cccnc5)n4)c3)cc(C(F)(F)F)c2)cn1 [nilotinib]
# How it was run: as §1
# [3] = compound: Cc1nc(Nc2n[nH]c3c2CN(C(=O)N[C@H](CN(C)C)c2ccccc2)C3(C)C)c2sccc2n1
# How it was run: as §1
# dasatinib = compound: Cc1nc(Nc2ncc(C(=O)Nc3c(C)cccc3Cl)s2)cc(N2CCN(CCO)CC2)n1 [dasatinib]
# How it was run: as §1
# [4] = compound: Cc1ncc(-c2ccnc(Nc3ccc(S(C)(=O)=O)cc3)n2)n1C(C)C
# How it was run: as §1
# [5] = compound: Cn1cc(-c2ccc3c(c2)CCN3C(=O)Cc2cccc(C(F)(F)F)c2)c2c(N)ncnc21
# How it was run: as §1
# quisinostat = compound: Cn1cc(CNCC2CCN(c3ncc(C(=O)NO)cn3)CC2)c2ccccc21 [quisinostat]
# How it was run: as §1
# tipifarnib = compound: Cn1cncc1[C@@](N)(c1ccc(Cl)cc1)c1ccc2c(c1)c(-c1cccc(Cl)c1)cc(=O)n2C [tipifarnib]
# How it was run: as §1
# [6] = compound: NC(=O)Nc1cc(-c2cccc(F)c2)sc1C(=O)N[C@H]1CCCNC1
# How it was run: as §1
# [7] = compound: NC(=O)c1cnc(N[C@@H]2CCCC[C@@H]2N)nc1Nc1cccc(-n2nccn2)c1
# How it was run: as §1
# [8] = compound: NC1(c2ccc(-c3nc4ccn5c(=O)[nH]nc5c4cc3-c3ccccc3)cc2)CCC1
# How it was run: as §1
# UniProt Q12873, sequence (Q12873 whole entry, looked up): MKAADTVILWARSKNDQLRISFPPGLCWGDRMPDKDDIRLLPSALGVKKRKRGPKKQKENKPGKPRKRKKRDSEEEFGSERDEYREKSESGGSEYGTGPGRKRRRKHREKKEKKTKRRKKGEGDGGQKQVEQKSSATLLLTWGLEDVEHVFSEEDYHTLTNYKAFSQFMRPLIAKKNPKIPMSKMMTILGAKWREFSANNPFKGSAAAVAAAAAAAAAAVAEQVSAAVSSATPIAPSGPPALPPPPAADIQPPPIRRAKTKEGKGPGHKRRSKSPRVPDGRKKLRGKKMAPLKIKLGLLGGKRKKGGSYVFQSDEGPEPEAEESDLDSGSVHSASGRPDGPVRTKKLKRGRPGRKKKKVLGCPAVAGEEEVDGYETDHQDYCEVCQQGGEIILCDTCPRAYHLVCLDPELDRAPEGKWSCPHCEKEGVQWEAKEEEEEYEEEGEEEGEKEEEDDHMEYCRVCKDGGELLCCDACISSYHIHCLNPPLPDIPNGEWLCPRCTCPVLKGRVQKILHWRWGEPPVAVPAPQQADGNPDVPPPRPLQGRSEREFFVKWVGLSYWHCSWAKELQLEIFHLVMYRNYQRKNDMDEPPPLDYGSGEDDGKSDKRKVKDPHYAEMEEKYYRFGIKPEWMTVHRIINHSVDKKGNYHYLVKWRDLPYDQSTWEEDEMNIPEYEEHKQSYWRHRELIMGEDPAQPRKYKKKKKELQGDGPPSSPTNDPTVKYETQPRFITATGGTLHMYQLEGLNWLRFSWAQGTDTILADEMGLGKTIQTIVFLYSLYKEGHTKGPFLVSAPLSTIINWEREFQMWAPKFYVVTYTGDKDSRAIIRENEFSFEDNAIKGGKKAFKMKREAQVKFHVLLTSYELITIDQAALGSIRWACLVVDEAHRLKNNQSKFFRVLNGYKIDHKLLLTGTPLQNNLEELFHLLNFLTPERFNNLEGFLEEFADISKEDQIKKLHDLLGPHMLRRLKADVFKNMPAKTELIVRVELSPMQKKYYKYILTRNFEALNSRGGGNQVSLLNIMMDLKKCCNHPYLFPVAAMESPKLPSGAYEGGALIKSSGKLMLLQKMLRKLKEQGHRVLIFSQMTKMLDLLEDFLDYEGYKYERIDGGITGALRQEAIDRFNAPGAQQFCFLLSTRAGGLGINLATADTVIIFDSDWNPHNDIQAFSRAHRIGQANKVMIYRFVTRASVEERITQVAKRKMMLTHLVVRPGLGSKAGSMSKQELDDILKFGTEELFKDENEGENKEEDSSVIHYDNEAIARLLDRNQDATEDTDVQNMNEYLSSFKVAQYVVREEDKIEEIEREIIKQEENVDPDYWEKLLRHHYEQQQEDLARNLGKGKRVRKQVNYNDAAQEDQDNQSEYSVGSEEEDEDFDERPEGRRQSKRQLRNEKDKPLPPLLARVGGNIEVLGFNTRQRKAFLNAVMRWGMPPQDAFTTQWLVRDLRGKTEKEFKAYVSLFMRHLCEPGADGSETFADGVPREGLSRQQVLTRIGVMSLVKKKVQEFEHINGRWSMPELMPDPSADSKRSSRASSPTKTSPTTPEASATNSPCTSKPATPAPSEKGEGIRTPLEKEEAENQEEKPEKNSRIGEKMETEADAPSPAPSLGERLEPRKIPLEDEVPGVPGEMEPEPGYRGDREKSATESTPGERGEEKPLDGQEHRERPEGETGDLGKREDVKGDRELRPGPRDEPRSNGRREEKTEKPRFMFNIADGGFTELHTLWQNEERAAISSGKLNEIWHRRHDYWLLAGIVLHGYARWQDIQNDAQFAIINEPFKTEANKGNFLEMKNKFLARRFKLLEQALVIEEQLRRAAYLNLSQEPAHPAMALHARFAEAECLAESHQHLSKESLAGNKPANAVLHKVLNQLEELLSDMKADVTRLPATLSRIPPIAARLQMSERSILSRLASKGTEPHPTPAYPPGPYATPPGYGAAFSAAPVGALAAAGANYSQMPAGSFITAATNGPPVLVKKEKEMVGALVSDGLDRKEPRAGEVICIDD
# UniProt Q9NXV6, sequence (Q9NXV6 whole entry, looked up): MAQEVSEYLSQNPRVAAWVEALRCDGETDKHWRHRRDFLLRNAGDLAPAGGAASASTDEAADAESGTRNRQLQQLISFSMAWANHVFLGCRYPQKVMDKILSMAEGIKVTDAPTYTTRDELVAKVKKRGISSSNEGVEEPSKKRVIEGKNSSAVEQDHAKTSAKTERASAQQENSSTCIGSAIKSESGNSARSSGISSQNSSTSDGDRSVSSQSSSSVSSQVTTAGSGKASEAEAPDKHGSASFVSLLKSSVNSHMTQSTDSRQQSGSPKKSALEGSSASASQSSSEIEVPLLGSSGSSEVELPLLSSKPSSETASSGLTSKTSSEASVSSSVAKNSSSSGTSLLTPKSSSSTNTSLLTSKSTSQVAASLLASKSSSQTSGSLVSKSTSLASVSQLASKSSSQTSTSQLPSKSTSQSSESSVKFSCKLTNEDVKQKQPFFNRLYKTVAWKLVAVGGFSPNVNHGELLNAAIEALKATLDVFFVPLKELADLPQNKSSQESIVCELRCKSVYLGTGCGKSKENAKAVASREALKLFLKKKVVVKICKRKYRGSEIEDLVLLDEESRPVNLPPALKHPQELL
# UniProt O95319, sequence (O95319 whole entry, looked up): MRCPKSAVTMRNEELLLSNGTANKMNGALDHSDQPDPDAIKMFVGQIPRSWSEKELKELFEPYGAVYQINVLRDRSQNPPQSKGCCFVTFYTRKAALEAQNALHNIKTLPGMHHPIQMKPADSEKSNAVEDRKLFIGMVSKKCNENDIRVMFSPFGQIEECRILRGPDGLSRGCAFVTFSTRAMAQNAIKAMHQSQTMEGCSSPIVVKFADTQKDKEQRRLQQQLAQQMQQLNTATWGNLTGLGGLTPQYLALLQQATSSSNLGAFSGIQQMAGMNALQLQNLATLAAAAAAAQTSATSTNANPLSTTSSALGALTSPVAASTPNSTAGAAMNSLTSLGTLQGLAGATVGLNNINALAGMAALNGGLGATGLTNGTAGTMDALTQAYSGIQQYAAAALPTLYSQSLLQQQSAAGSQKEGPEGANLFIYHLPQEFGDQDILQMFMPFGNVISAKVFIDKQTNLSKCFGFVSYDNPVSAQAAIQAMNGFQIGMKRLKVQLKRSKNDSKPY
# UniProt Q9NSG2, sequence (Q9NSG2 whole entry, looked up): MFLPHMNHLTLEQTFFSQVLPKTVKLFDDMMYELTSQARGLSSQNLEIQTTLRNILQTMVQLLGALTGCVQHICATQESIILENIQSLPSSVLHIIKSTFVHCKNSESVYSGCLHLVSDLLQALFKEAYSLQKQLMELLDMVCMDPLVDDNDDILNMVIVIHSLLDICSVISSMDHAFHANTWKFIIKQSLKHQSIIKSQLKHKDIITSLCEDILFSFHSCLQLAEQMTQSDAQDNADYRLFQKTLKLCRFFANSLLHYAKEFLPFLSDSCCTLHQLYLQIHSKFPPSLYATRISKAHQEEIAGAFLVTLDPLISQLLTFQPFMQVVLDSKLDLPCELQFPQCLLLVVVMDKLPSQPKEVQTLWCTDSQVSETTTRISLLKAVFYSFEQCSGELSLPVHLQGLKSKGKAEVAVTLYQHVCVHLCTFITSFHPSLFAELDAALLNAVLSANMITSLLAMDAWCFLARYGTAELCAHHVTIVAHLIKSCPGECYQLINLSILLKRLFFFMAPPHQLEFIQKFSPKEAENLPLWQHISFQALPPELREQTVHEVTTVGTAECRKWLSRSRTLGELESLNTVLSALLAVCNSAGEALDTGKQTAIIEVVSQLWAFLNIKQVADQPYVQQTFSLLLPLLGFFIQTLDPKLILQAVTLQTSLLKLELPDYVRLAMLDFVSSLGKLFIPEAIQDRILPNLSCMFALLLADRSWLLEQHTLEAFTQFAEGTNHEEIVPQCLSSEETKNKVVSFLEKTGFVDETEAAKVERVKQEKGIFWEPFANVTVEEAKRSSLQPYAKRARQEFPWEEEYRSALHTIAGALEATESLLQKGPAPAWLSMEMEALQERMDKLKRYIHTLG
# UniProt P25440, sequence (P25440 whole entry, looked up): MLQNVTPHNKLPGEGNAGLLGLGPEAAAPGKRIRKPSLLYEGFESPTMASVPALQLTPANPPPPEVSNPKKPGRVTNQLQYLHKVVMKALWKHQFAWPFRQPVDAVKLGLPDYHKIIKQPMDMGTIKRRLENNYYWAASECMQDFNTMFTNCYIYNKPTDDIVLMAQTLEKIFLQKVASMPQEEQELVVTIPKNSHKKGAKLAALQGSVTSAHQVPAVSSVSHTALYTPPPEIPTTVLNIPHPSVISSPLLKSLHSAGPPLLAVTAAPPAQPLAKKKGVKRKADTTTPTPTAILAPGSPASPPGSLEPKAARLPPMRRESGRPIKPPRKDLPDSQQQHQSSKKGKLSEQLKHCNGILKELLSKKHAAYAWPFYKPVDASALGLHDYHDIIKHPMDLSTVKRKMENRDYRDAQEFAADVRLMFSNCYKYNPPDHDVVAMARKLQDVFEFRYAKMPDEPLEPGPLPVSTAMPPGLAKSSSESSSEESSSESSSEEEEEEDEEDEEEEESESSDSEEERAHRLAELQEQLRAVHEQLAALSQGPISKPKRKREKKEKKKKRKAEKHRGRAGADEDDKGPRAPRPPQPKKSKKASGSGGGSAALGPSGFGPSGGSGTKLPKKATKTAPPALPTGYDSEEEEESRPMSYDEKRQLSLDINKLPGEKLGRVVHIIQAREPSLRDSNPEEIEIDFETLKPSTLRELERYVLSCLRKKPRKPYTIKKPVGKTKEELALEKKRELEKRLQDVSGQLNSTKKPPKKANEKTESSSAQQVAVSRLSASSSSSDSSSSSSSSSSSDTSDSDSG
# UniProt Q9BUK0, sequence (Q9BUK0 whole entry, looked up): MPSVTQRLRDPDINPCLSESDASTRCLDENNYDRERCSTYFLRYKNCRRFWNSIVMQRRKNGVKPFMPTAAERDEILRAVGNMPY
# UniProt Q9HB09, sequence (Q9HB09 whole entry, looked up): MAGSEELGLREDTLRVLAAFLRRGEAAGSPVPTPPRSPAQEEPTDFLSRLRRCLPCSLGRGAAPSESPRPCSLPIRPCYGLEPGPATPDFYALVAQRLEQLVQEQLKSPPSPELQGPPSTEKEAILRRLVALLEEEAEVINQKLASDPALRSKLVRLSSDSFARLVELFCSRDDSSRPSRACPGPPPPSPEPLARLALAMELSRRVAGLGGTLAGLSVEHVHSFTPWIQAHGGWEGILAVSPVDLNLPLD
Target,log2 fold change (lapatinib),log2 fold change (pictilisib),log2 fold change (crizotinib),log2 fold change [1],log2 fold change (duvelisib),log2 fold change (gandotinib),log2 fold change (tozasertib),log2 fold change (doramapimod),log2 fold change (bafetinib),log2 fold change [2],log2 fold change (nilotinib),log2 fold change [3],log2 fold change (dasatinib),log2 fold change [4],log2 fold change [5],log2 fold change (quisinostat),log2 fold change (tipifarnib),log2 fold change [6],log2 fold change [7],log2 fold change [8]
ATP11A (UniProt P98196),-0.118,-0.087,-0.005,-0.108,0.081,0.017,0.009,-0.07,-0.05,0.1,-0.046,-0.053,0.018,0.011,0.035,0.002,0.019,0.043,-0.045,-0.012
BCL2L12 (UniProt Q9HB09),0.164,-0.184,0.01,0.045,0.009,-0.003,-0.056,-0.016,-0.296,0.057,-0.12,-0.007,-0.129,-0.004,0.046,0.022,0.075,-0.041,0.121,0.013
CD63 (UniProt P08962),0.006,-0.256,0.036,-0.415 (active),0.025,0.209,0.013,0.077,-0.08,0.074,-0.053,0.098,-0.034,-0.032,0.005,-0.08,0.126,-0.006,-0.043,-0.009
CHD3 isoform 3 (UniProt Q12873),-0.022,-0.02,0.009,0.014,-0.022,-0.013,-0.002,0.028,-0.047,0.033,0.036,-0.004,-0.033,-0.047,0.032,0.005,0.014,0.029,-0.002,0.008
CARS isoform 3 (UniProt P49589),-0.006,-0.006,0.019,0.003,-0.015,-0.045,0.014,0.014,-0.008,-0.011,-0.019,-0.007,-0.024,-0.007,0.012,0.048,0.007,0.004,0.001,-0.01
CCNH (UniProt P51946),0.005,-0.012,0.012,0.026,0.072,-0.002,0.013,0.037,-0.022,-0.023,-0.013,0.106,0.03,-0.001,0.015,0.016,-0.043,-0.009,0.026,0.013
BCKDK (UniProt O14874),-0.056,-0.028,0.096,-0.038,-0.008,-0.095,-0.039,-0.033,0.012,-0.003,0.008,0.001,0.023,-0.061,0.058,0.094,-0.058,-0.092,-0.029,0.052
BRD2 isoform 2 (UniProt P25440),0.014,0.012,0.024,0.128,-0.007,-0.133,0,-0.084,-0.131,-0.186,0.012,0.15,0.011,-0.024,-0.048,-0.028,-0.035,0.028,-0.161,-0.064
C12orf45 (UniProt Q8N5I9),-0.027,-0.031,0.042,-0.269 (active),-0.014,0.148,-0.044,-0.023,0.001,0.072,-0.026,-0.003,0.019,-0.017,0.035,-0.019,-0.014,-0.015,0,0.024
CARNMT1 (UniProt Q8N4J0),0.01,-0.029,-0.131,-0.354 (active),0.018,0.038,-0.04,0.01,-0.078,0.181,0.019,-0.016,0.003,-0.019,0.006,-0.173,0.011,0.004,0.019,-0.023
CHCHD7 isoform 4 (UniProt Q9BUK0),0.079,0.06,-0.052,-0.382 (active),-0.01,0.266,-0.077,0.026,-0.001,0.187,-0.147,0.031,-0.044,-0.147,0.041,-0.207,-0.117,0.055,-0.04,
CDKN2AIP (UniProt Q9NXV6),-0.015,-0.036,0.024,-0.04,0.017,0.08,-0.034,0.043,0.016,0.026,0.002,-0.023,-0.004,-0.008,-0.014,-0.031,0.005,0.008,-0.01,0.001
BRAT1 (UniProt Q6PJG6),0.026,-0.013,-0.103,0,-0.001,-0.1,0.017,0.052,-0.014,0.038,0.031,-0.016,-0.046,0.01,0.046,-0.07,0,0.008,0.047,-0.017
C1orf112 (UniProt Q9NSG2),0.018,-0.004,-0.055,-0.073,-0.035,0.232,-0.091,0.021,0.005,0.279 (active),0.089,-0.015,-0.102,0.017,0.05,-0.1,-0.046,0.036,-0.03,-0.007
CELF2 isoform 3 (UniProt O95319),0.039,0.032,0.072,0.104,-0.001,-0.052,0.017,-0.579 (active),-0.042,-0.124,0.054,0.038,-0.015,-0.028,-0.043,0.036,-0.129,-0.037,-0.021,0.068
CDC45 isoform 3 (UniProt O75419),-0.036,-0.014,-0.009,0.023,-0.007,-0.079,0,-0.002,-0.077,-0.018,-0.022,0.013,-0.044,-0.003,0.038,0.015,-0.022,0.047,0.003,-0.058
